# This is one part of a sample in which hits are shown more often than they occur.
# mHTT CaM bind – mutant huntingtin-calmodulin interaction inhibitors – biochemical, AlphaScreen, primary screen; P42858; AlphaScreen His-mHTT/GST-CaM binding, luminescence; inhibition, % at 15 µM; 190,000 compounds, 3.6% hits;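 note: 0% = both proteins with DMSO and 100% = one protein alone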
# Target sequence (P42858 whole entry, looked up, stated change not applied): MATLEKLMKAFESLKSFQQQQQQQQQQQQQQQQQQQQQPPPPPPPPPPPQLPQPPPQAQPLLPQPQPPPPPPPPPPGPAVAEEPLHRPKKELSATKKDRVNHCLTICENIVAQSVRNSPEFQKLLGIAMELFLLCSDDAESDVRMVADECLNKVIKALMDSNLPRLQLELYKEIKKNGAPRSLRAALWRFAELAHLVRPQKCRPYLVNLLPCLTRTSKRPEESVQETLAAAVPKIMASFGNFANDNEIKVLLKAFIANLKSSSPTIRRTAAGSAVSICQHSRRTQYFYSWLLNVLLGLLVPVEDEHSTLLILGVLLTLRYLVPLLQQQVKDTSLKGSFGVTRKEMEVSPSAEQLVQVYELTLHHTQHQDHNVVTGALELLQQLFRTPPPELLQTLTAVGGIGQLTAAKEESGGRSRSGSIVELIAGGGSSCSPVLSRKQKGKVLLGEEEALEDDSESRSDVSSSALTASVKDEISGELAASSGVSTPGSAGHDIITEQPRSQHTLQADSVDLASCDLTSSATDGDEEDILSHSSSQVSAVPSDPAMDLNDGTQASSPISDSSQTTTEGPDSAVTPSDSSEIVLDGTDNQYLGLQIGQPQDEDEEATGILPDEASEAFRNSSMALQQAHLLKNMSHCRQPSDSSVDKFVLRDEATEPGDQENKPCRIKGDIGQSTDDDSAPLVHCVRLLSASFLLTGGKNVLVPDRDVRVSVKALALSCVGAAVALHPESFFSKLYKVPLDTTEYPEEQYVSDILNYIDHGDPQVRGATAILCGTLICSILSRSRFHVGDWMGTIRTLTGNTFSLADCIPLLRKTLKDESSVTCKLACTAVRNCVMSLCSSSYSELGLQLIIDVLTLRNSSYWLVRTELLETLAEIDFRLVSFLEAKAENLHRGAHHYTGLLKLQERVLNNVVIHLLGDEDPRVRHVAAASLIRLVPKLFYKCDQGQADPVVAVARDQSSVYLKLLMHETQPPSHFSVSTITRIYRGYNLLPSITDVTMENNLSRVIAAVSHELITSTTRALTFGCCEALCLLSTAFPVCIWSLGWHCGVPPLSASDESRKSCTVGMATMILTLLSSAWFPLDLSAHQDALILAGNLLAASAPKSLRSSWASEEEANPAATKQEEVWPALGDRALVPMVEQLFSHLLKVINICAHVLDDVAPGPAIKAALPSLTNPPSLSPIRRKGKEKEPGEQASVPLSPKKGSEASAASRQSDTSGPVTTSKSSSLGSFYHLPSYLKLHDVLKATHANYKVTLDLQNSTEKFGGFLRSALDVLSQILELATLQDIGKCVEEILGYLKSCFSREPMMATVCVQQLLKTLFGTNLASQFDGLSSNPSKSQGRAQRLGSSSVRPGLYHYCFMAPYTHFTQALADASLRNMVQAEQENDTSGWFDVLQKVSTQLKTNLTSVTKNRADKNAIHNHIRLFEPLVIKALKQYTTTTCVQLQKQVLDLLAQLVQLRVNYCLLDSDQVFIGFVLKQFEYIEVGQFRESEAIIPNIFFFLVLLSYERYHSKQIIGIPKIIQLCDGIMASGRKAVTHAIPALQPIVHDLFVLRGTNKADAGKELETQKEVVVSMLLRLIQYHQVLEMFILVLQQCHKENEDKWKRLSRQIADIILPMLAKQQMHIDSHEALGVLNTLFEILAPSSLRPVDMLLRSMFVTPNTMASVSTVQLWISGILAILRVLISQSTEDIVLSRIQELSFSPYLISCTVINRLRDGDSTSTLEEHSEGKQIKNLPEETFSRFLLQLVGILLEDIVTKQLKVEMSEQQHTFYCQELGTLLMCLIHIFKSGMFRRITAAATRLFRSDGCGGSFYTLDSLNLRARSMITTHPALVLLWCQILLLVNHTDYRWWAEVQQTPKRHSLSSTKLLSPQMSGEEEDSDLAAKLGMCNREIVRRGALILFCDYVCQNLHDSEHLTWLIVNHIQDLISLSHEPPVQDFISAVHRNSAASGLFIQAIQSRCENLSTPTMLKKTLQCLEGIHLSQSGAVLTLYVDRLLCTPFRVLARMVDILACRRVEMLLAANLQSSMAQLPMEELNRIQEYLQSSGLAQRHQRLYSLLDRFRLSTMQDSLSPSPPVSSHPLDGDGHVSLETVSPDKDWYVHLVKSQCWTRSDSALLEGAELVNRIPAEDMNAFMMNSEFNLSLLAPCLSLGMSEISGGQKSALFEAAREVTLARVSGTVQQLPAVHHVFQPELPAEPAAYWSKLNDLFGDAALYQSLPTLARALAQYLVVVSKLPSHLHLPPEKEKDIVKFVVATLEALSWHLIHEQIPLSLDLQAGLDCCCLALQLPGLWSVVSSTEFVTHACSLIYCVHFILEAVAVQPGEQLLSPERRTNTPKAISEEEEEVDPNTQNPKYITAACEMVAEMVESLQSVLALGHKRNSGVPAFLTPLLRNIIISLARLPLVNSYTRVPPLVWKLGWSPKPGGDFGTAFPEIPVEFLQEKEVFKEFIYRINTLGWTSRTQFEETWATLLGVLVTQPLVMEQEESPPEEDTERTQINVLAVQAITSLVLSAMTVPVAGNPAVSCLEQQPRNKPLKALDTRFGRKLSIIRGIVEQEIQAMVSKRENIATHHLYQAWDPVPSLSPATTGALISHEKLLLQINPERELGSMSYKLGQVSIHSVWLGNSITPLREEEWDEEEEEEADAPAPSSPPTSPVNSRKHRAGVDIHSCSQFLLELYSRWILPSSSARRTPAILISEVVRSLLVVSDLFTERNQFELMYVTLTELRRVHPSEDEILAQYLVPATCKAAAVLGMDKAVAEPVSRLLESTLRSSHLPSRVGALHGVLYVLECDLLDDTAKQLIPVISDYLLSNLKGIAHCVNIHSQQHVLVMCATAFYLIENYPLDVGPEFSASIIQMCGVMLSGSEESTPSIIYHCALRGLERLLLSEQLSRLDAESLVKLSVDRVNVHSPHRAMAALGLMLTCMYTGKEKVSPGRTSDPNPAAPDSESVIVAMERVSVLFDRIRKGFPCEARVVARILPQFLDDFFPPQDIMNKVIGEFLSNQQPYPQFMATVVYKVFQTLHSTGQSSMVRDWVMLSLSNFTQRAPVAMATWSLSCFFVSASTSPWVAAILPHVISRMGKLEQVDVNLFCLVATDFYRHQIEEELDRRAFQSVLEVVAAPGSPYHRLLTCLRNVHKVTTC
# Pf apPOL inh – Pf-apPOL inhibitors, biochemical, fluorescence; Plasmodium falciparum apicoplast DNA polymerase (apPOL); Recombinant Pf-apPOL, molecular beacon fluorescence, 1.5 h; inhibition, % at 10 µM; 210,000 compounds, 0.25% hits
# * marks the source's active call; other numbers are inactive results; / = no result given; ! = not active in a repeat. Cut-off read from the data, not from the text of the source: active = inhibition above about 50%; inactive = the rest.
SMILES,mHTT CaM bind,Pf apPOL inh
CCOc1ccc2nc(NC(=O)CCS(=O)(=O)c3ccc(Br)s3)sc2c1,0,0
COc1ccc2nsnc2c1,/,-2
CCOc1ccccc1NC(=O)C(=O)NCC1CCCO1 (stereo not given),-6,-4
COc1ccc(-c2ccoc2)cc1[C@H]1[C@H]2C=CC[C@@H](C)[C@@H]2C(=O)N1Cc1ccccc1,86*,0
O=[N+]([O-])c1ccc(Nc2c[nH]c3ccccc23)cc1,89*,1
Cc1nnc(NC(=O)Cc2ccc(F)cc2)s1,0,-8
c1csc(-c2cc3ccccc3[nH]2)c1,/,11
O=C1NC(=O)/C(=C/c2cc(Br)c(OCc3ccc(F)cc3)c(Br)c2)N1,36,0
Cc1ccc2c(S(=O)(=O)O)ccc(O)c2n1,24,0
COCC(C)NC(=O)C(c1ccccc1)c1ccccc1 (stereo not given),-9,-9
O=c1c(CN2CCN(c3ccc(Cl)cc3)CC2)coc2ccccc12,3,-3
COc1cc(OC)c(C=Nc2ccccc2)cc1Br,4,-2
Cc1ccc(Cl)cc1N1CCN(C(=O)c2ccc(Cn3cncn3)cc2)CC1,89*,-4
O=C1c2ccccc2NC(c2cccc(F)c2)N1c1ccccc1 (stereo not given),-6,14
Cc1c(CC(Cl)(Cl)Cl)c2c(n1-c1ccc([N+](=O)[O-])cc1)CCCC2=O,73*,-8
O=[N+]([O-])c1ccc(N2CCCC2)cc1SCc1ccco1,7,-1
Cc1nn(-c2nc3ccccc3[nH]2)c2c1C(=O)CC(c1cccs1)C2 (stereo not given),5,-8
COc1ccccc1-c1nn(-c2ncc(C(F)(F)F)cc2Cl)c(=O)o1,/,0
Cc1cccc(C(=O)Nc2nnc3ccccn23)c1,22,-7
O=C1CCN(CCc2ccccc2)CCN1[C@H](CSc1ccccc1)c1ccccc1,100*,0
Cc1cccc(N2CCN(C(=O)c3noc4c3CCCC4)CC2)c1C,-24,-3
CCCn1ncc(N2CCC(C(=O)Nc3cc(C)ccc3OC)CC2)cc1=O,77*,-2
COCCNC(=O)C1CCN(Cc2cc3ccccc3n2Cc2cccc(F)c2)CC1,63*,-3
CCC(C(=O)O)N1C(=O)NC2C1N(C)C(=O)N2C (stereo not given),-2,/
CN1CCCc2cc(C(CNC(=O)Cc3cccs3)N3CCOCC3)ccc21 (stereo not given),29,-17
SMILES,mHTT CaM bind,Pf apPOL inh
O=c1/c(=C/C=C/c2ccccc2)sc2nc(-c3cccs3)nn12,52*,0
O=C(c1ccsc1)N1CCN(c2[nH]ncc2-c2ccccc2)CC1,63*,-2
COc1ccc(NC(=O)N2CCCC2c2ccccc2Cl)c(OC)c1 (stereo not given),2,-5
COc1ccccc1NCC(=O)c1ccc(C)c(C)c1,34,65*
COc1ccc(C2=NN(C(=O)CCC(=O)O)C(c3ccc(Br)cc3)C2)cc1 (stereo not given),15,6
Cc1cc(C)n(CCNC(=O)c2cc(-c3ccco3)on2)n1,0,6
c1cc(-c2nc3ccccc3[nH]2)nc(-c2nc3ccccc3[nH]2)c1,78*,24
COc1ccc(-c2nc3c(c(=O)[nH]2)CCN(S(=O)(=O)c2ccc(C)c(Cl)c2)C3)cc1,5,-4
COc1cc(C2c3c(-c4ccc(F)cc4)n[nH]c3C(=O)N2c2ccccc2)ccc1O (stereo not given),78*,-1
CN(C)CC1CN(C(=O)CCCc2ccccc2)CC12CCOCC2 (stereo not given),0,-2
Cc1ccc(CC(=O)N2CCC(c3nc(C(=O)N4CCCC4)c(C)o3)CC2)cc1,20,4
O=C(CCC1CCCN(C(=O)Nc2ccccc2)C1)N1CCCCCC1 (stereo not given),-9,-1
O=C(Cc1cccc(F)c1)N1CCC(n2nc(-c3ccsc3)ccc2=O)CC1,35,-4
CCc1ccccc1N1N=NC2C(=O)N(c3cccc(Cl)c3)C(=O)C21 (stereo not given),-21,0
Cc1cccc(C)c1NC(=O)CN(C)S(=O)(=O)c1ccc2[nH]c3c(c2c1)CCCC3,26,-3
O=c1oc2c(-c3ccc(Br)cc3)cc(O)cc2s1,34,5
CCCN1CCN(c2ncc3c(n2)CCN(Cc2ccc(CC)cc2)C3)CC1,16,-4
COc1cccc(CNc2ccc(C)c(C)c2)c1,53*,0
CCOC(=O)c1cc(-c2ccccc2)sc1NC(=O)Nc1ccc(Cl)c(Cl)c1,/,0
Cn1ncc(N2CCCC(C(=O)NCCCN3CCCc4ccccc43)C2)cc1=O (stereo not given),75*,-2
Clc1cccc(C2Oc3ccccc3C3CC(c4ccccc4)=NN32)c1 (stereo not given),-7,/
CC(NC(=O)c1cn2c(n1)CSCC2)c1ccc(F)cc1 (stereo not given),93*,-6
Cc1ccc(CN2CCC(C(=O)N3CCN(c4ccccc4F)CC3)CC2)cc1,16,-4
CC(=O)Nc1ccc(SC[C@H](Cc2ccccc2)N2CCN(CCc3ccccc3)CCC2=O)cc1,100*,-3
CCC(C)NC(=O)CCc1nc2ccccc2n(Cc2c(F)cccc2Cl)c1=O (stereo not given),0,-6
SMILES,mHTT CaM bind,Pf apPOL inh
O=S(=O)(O)c1ccc(O)c2ncccc12,100*,-5
NNc1nccc(Nc2ccccc2C(=O)O)n1,100*,-4
CC(C)c1ccc(C2C(S(=O)(=O)NCc3ccccc3F)CON2C)cc1 (stereo not given),2,-2
COc1ccc(C2C3=C(Nc4ncnn42)c2ccccc2OC3c2cccc(OC)c2)cc1 (stereo not given),56*,-5
COC(=O)c1ccc(C(=O)NCC2CCN(C(=O)COc3ccccc3)CC2)cc1,-1,-8
COc1cccc(NC(=O)N2CCc3cn(C)c4cccc(c34)C2)c1,14,-4
CC(=O)C1=C(O)C(=O)N(CC(=O)O)C1c1ccc(Br)cc1 (stereo not given),7,-4
Cc1ccc(-n2cc(C(=O)N3CCN(c4ccccc4)CC3)c3ccccc3c2=O)cc1C,74*,-1
CC1=C(C)CC2C(=O)C3=C(C(=O)C2C1)C1c2ccccc2C3c2ccccc21 (stereo not given),61*,-2
Cc1ccc(NC(=O)N2CCCC(CCC(=O)NCc3cccc(F)c3)C2)cc1 (stereo not given),-3,-6
O=c1[nH]c(-c2ccc(Br)cc2)cn1-c1ccc(Cl)cc1,63*,-4
N#CC1=C(N)Oc2n[nH]c(-c3ccccn3)c2C1c1cccc(F)c1 (stereo not given),15,4
CCN1C(=O)c2cccnc2Sc2cc(NC(=O)c3ccccc3)ccc21,17,-3
Cc1ccc2cc(NC(=O)c3ccc(Oc4cc(Cl)cc(Cl)c4)o3)ccc2n1,/,-3
O=C(CSc1nnc(-c2ccco2)c(-c2ccco2)n1)Nc1cccc(C(=O)O)c1,45,-4
COc1ccc(Cl)cc1C(=O)N1CCN(c2ccccc2F)CC1,-1,-11
